A selection: hits, their analogues and other compounds. The true share with any hit is near 1.3%.
Calpain2 inh – calpain II (pig) inhibition. purified calpain II, fluorogenic peptide substrate, 30 min. 220,000 tested, 0.37% active. inhibition, % at 16 µM;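 active = inhibition above about 50%, limit read from the data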
S1P4 antagonist – antagonists of human S1P4 receptor; inhibition, % at 4.98 µM; 220,000 tested, 0.26% active; S1P4-expressing cells, antagonist mode, reporter read-out; O95977; in the data active = inhibition above about 29%
S1P3 antag-1 – antagonists of human S1P3 receptor; Q99500; CHO S1P3 NFAT-BLA reporter, FRET fluorescence, antagonist mode; inhibition, % at 4.98 µM; 170,000 tested, 0.27% active; AID 485;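 active = inhibition above the plate cutoff, the mean inhibition of test wells on that plate plus 3 SD, cut at about 28% in these data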;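 also: cells challenged with S1P at its EC80 of 0.8 µM; blue over green emission ratio from cleaved BLA substrate after 4 h stimulation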
S1P4 agonist – human S1P4 receptor agonism; O95977; S1P4-expressing cell line, agonist reporter assay; activation, % at 4.98 µM; 220,000 tested, 0.35% active; AID 1509; in the data active = activation above about 11%
PERK inh – inhibitors of human PERK kinase; Q9NZJ5; CHO PERK-DD fusion, SEAP luminescence translation reporter; inhibition, % at 5.6 µM; 220,000 tested, 0.17% active; AID 1416;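 active = inhibition above the mean inhibition of all tested compounds plus 3 SD, set separately per screening campaign, cut at about 2.9% in these data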;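 also: PERK kinase domain activated by AP20187 dimerizer at 100 nM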
S1P3 antag-2 – confirmation of human S1P3 receptor antagonists; shares compounds with S1P3 antag-1; CHO S1P3 NFAT-BLA reporter, FRET, antagonist mode; inhibition, % at 4.98 µM; 240 tested, 30% active;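 active = inhibition above the hit threshold that was computed for the earlier primary screen, cut at about 30% in these data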
S1P4 agonist cf – human S1P4 agonism, confirmation | shares compounds with S1P4 agonist | S1P4 agonist cell-based reporter assay | activation, % at 4.98 µM | 740 tested, 7% active; in the data active = activation above about 12%
S1P1 ag – activates human S1P1, counter-screen for S1P4 agonists; S1P1 agonist cell-based assay, activation; 740 tested, 4% active; shares compounds with S1P4 agonist; activation, % at 4.98 µM; in the data active = activation above about 21%
Target sequence (P21453 whole entry, looked up): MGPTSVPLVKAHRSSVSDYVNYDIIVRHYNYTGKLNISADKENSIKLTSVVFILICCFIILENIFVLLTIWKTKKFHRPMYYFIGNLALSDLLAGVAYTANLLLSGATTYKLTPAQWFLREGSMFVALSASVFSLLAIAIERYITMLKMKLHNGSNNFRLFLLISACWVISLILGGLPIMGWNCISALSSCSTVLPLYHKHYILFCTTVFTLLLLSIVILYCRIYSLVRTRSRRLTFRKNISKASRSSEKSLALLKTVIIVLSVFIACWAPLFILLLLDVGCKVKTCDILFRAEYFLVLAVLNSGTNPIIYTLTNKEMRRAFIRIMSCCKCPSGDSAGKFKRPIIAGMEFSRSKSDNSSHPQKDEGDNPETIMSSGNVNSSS
S1P4 antag cf – confirmation of human S1P4 receptor antagonists | shares compounds with S1P4 antagonist | S1P4-expressing cell line, antagonist mode, reporter read-out | inhibition, % at 4.98 µM | 520 tested, 71% active | AID 1524; in the data active = inhibition above about 30%
S1P1 antagonist – human S1P1 antagonism as S1P4 antagonist counter-screen; shares compounds with S1P4 antagonist; cell-based S1P1 antagonist counterscreen, inhibition; inhibition, % at 4.98 µM; 520 tested, 37% active; AID 1564; in the data active = inhibition above about 40%;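 also: receptor stimulated with S1P near its EC80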
Hits are given with their value; - = inactive; . = not tested or not shown.

SMILES	Calpain2 inh	S1P4 antagonist	S1P3 antag-1	S1P4 agonist	PERK inh	others
O=C(Nc1ccc(F)cc1F)c1cccnc1Oc1cccc(C(F)(F)F)c1	-	-	.	-	-
O=C1C=Cc2ccccc2C1=O	60.2	-	-	-	-
O=c1[nH]c(=S)n(C2CC2)c(O)c1C=Nc1cccc(C(F)(F)F)c1	-	-	-	-	-
CC(=NCc1ccc2c(c1)OCO2)c1c(O)n(-c2ccccc2)c(=O)[nH]c1=O	-	-	-	-	-
CN(C)CCNC(=O)c1cccn(Cc2cc(C(F)(F)F)cc(C(F)(F)F)c2)c1=O	-	-	-	-	-
CCn1nc(-c2cccs2)nc2c(=O)n(C)c(=O)nc1-2	-	.	106.4	.	.
COc1cc2c(cc1OC)[C@@H]1C(=O)c3ccc4c(c3O[C@@H]1CO2)C[C@H](C(C)C)O4	-	-	38.4	-	-	S1P3 antag-2=35.6
CCOC(=O)C1CCCN(c2ccc([N+](=O)[O-])c3nonc23)C1 (centres undefined)	59.8	-	-	-	-
NC(=S)c1cn(C2OC(CO)C(O)C2O)c2ncnc(N)c12 (centres undefined)	-	100.2	86.0	-	3.1	S1P3 antag-2=105.1;S1P4 antag cf=112.2;S1P1 antagonist=93.7
CCOC(=O)c1sc(/N=C/c2c(O)n(-c3ccccc3)c(=O)[nH]c2=O)c(C#N)c1C	-	-	.	12.5	-	S1P4 agonist cf=-;S1P1 ag=-
O=c1[nH]c(=O)n(Cc2ccco2)c(O)c1/C=N/N1CCCCC1	-	-	-	-	-
Cc1cc(C)n(-c2ccc(NN=C(C#N)C#N)cc2)n1	-	-	-	-	-
CN1C(=O)C(=Cc2ccc(SC3CCCCC3)o2)C(=O)N(C)C1=O	-	-	-	-	3.0
N#CC(C#N)=NNc1ccc(-n2ccc(C(F)(F)F)n2)cc1	-	-	44.0	-	-	S1P3 antag-2=45.1
Cc1cccc(-n2c(O)c(C)c(=O)[nH]c2=S)c1	-	-	-	55.7	-	S1P4 agonist cf=-;S1P1 ag=-
COc1ccc(C)cc1NC1=NC(C)(C)CS1	-	-	-	-	-
CC(=O)c1c(O)n(-c2cccc(Cl)c2)c(=O)[nH]c1=O (tested in a mixture with another compound)	-	-	-	-	-
CC(C)[C@H]1C(=O)O[C@H](C(C)C)C(=O)N(C)[C@@H](C(C)C)C(=O)O[C@H](C(C)C)C(=O)N(C)[C@@H](C(C)C)C(=O)O[C@H](C(C)C)C(=O)N1C	-	-	70.4	-	-	S1P3 antag-2=75.0
CC[C@@]1(O)C(=O)OCc2c1cc1n(c2=O)Cc2cc3ccccc3nc2-1	-	-	58.6	-	6.0	S1P3 antag-2=69.8
CC(=O)OC(C)(C)/C=C/C(=O)[C@](C)(O)[C@H]1[C@H](O)C[C@@]2(C)[C@@H]3CC=C4[C@H](C[C@H](O)C(=O)C4(C)C)[C@]3(C)C(=O)C[C@]12C	-	67.3	73.8	-	-	S1P3 antag-2=90.2
CC12CC[C@H]3[C@@H](CCC4(O)C[C@H](O)CCC34/C=N/NC(=O)c3ccccc3O)C1(O)CCC2C1=CC(=O)OC1 (some centres undefined)	-	-	-	-	3.1
CC[N+](CC)(CC)CC	-	.	.	.	.
COc1ccc(C(=O)N2CCCC2=O)cc1	-	-	-	-	3.0
Nc1ccc(C2(c3ccc(N)cc3)CCCCC2)cc1	-	-	-	-	-
CC1=CC2/C=C(\C)CCC(O)C(O)/C=C/C(=O)C23C(=O)NC(CC(C)C)C3C1C (centres undefined)	-	64	-	-	-	S1P4 antag cf=114;S1P1 antagonist=-
SMILES	Calpain2 inh	S1P4 antagonist	S1P3 antag-1	S1P4 agonist	PERK inh	others
Cc1ccc(CN2C3CCCC2CC(NC(=O)Nc2cccc(F)c2)C3)cc1 (centres undefined)	-	-	-	-	-
CC/C(=N\Nc1ccccc1)c1c(O)n(-c2ccccc2)c(=O)[nH]c1=O	-	-	-	-	-
O=C(CCCN1CCC2(CC1)C(=O)NCN2c1ccccc1)c1ccc(F)cc1	-	-	67.6	-	-	S1P3 antag-2=59.0
CN1CCN(C(=O)OC2c3nccnc3C(=O)N2c2ccc(Cl)cn2)CC1 (centres undefined)	-	-	110.4	-	-
C[N+]1(CC2COC(c3ccco3)O2)CCCCC1 (centres undefined)	-	-	-	-	-
CC12CC[C@H]3[C@@H](CCC4(O)C[C@H](O)CCC34/C=N/NC(=O)c3ccc(O)cc3)C1(O)CCC2C1=CC(=O)OC1 (some centres undefined)	-	-	-	-	2.9
Cn1cc(C(=O)NP(=O)(N2CCOCC2)N2CCOCC2)c2ccccc21	-	-	-	-	-
CCCCn1c(NC(=O)c2ccco2)c(C(=O)OCC)c2nc3ccccc3nc21	-	31	-	-	-	S1P4 antag cf=-;S1P1 antagonist=-
Clc1ccc(COC(Cn2ccnc2)c2ccc(Cl)cc2Cl)c(Cl)c1 (centres undefined)	58.4	-	-	-	-
Cc1cccc(-n2c(O)c(C=Nc3ccc(Br)cn3)c(=O)[nH]c2=O)c1	-	-	-	-	-
CC1(C(O)(C#CCN2CCCCC2)c2ccccc2)CCCC1 (centres undefined)	-	-	-	-	-
Cc1cccc(OP(=O)(Oc2ccccc2)OC(c2ccccc2)C(F)(F)F)c1 (centres undefined)	-	-	-	-	-
CC[C@@]1(O)C(=O)OCc2c1cc1n(c2=O)Cc2cc3c(NC(=O)CN)cccc3nc2-1	-	-	-	-	-
Cc1ccc(Cn2cc(C=O)c(-c3ccc(C)cc3)n2)cc1	-	-	-	-	-
O=C(NC1CCCCC1)Oc1cc2oc(=O)sc2cc1Cl	-	-	-	-	-
Cc1cc(Cl)ccc1OCC(=O)N1CCN(C)CC1	-	-	-	-	-
CN(C)c1ccc(C(=O)N/N=C/C23CC[C@@H](O)CC2(O)CC[C@@H]2[C@@H]3CCC3(C)C(C4=CC(=O)OC4)CCC23O)cc1 (some centres undefined)	-	-	-	-	-
CC(C)n1c(O)c(C2c3cc(Cl)ccc3Oc3[nH]c(=O)n(C(C)C)c(=O)c32)c(=O)[nH]c1=O (centres undefined)	-	35.2	-	-	-
CCn1nc(/C=C/c2ccccc2)nc2c(=O)n(C)c(=O)nc1-2	-	-	74.5	-	-	S1P3 antag-2=108.8
